In PubChem BioAssay (NCI):
Compounds without any hit were thinned out: in the full panel of roughly 79,000, 15% have a hit. Unmarked numbers belong to inactive results. Active and inactive are the calls of the source. Cut-off read from the data, not from the text of the source: active = growth inhibition above about 70%; inactive = the rest.

Experiments:
[1] = NCI Yeast Anticancer Drug Screen. Data for the rad50 strain (AID 155);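 note: 0% = growth of vehicle-only cultures of the same strain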; settings: S. cerevisiae rad50 strain growth inhibition; at 50.0 µM; active compounds read high
Outline: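 Genetically altered yeast (DNA repair pathway); compound treatment; growth inhibition vs vehicle ctrl.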

[2] = NCI Yeast Anticancer Drug Screen. Data for the mec2-1 strain (AID 157); settings: S. cerevisiae mec2-1 strain, at 50.0 µM, active compounds read high
Outline: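 Cells of the genetically defined mec2-1 yeast strain are incubated with test compound. Inhibition of growth is calculated against vehicle-treated controls.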

[3] = NCI Yeast Anticancer Drug Screen. Data for the sgs1 mgt1 strain (AID 161);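 note: 0% = growth of cultures given vehicle only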; settings: S. cerevisiae sgs1 mgt1 strain, at 50.0 µM, active compounds read high
Outline: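 Inhibition of yeast growth, normalised to vehicle-treated controls, is reported for a strain bearing genetic alterations in DNA damage repair.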

[4] = NCI Yeast Anticancer Drug Screen. Data for the cln2 rad14 strain (AID 165);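 note: 0% = growth equal to vehicle treated cultures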; settings: S. cerevisiae cln2 rad14 strain, at 50.0 µM, active compounds read high
Outline: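 The screen exposed genetically defined yeast (cln2 rad14) to test compounds and scored growth inhibition relative to vehicle-treated controls.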

[5] = NCI Yeast Anticancer Drug Screen. Data for the bub3 strain (AID 167); settings: S. cerevisiae bub3 mutant strain, at 50.0 µM, active compounds read high
Outline: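 Yeast carrying a defined mutation is treated with each compound, and growth is compared with that of vehicle-exposed cells to give inhibition.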

[6] = NCI Yeast Anticancer Drug Screen. Data for the mlh1 rad18 strain (AID 175); settings: S. cerevisiae mlh1 rad18 strain growth inhibition; at 50.0 µM; active compounds read high
Outline: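 Compound-treated yeast growth, normalised to vehicle controls. Strain bears defined DNA repair mutations.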

SMILES	growth inhibition [1]	growth inhibition [2]	growth inhibition [3]	growth inhibition [4]	growth inhibition [5]	growth inhibition [6]
COC(=O)c1cn2ccc3ccccc3c2c1C(=O)OC	-3.95%	2.15%	9%	-0.25%	-15.7%	15.5%
N=c1sc(N2CCOCC2)nn1CC(=O)c1ccccc1	3.25%	-20.9%	-18.2%	4.35%	-17.1%	15.1%
CN(C(=O)CCC(=O)O)c1ccccc1C(=O)O	0.2%	-2.35%	11%	-5.75%	0.85%	-15.9%
NC(=O)NC(=O)Cc1ccc(N)cc1	4.6%	-9.1%	1.9%	1.1%	4%	-4.9%
CCOC(=O)C1(C(=O)OCC)CCCCC1=O	13.2%	-15.2%	-22.9%	11.2%	-46.6%	-1.1%
O=C1N/C(=N\OCCc2ccccc2)CC(NOCCc2ccccc2)N1 (stereo unspecified)	-0.2%	18.8%	2.25%	-11.6%	40.5%	7.5%
O=S1c2ccccc2N=C(c2ccc3ccccc3c2)CC1C1=CC=CCC1 (stereo unspecified)	-27.4%	-33.1%	-3.1%	-2.65%	3.85%	-11.8%
COc1cc2cc3c4cc(OC)c(OC)cc4cc[n+]3c(CCC(=O)O)c2cc1OC (tested in a mixture with another compound)	10.4%	-2.75%	-8.25%	-4%	9.35%	-0.1%
CC(C)CC(NC(=O)CN1C(=O)c2ccccc2C1=O)C(=O)O (stereo unspecified)	-10.3%	-41.6%	7.4%	3.2%	-17%	-24.1%
NCCNCCCNCCN	7.85%	-2.4%	7.95%	-2.45%	27.4%	6.45%
COc1c(OC2OC(CO)C(O)C(O)C2O)cc2c(c1OC)-c1ccc(OC)c(=O)cc1C(NC(C)=O)CC2 (stereo unspecified)	13.8%	8.75%	10.8%	11.7%	19%	20.4%
O=S(=O)(c1ccccc1)c1ccccc1Br	8%	14.8%	-3.3%	-18.4%	-10.2%	35%
Cc1cc(O)c2c(c1)C[C@@H](O)C1=C2C(=O)c2c(O)ccc(OC3CC(O)C(OC4CC(OC5CCC(OC6CC(O)C(OC7CC(OC8CCC(O)C(C)O8)C(O)C(C)O7)C(C)O6)C(C)O5)C(O)C(C)O4)C(C)O3)c2C1=O (stereo partly specified)	88.5% (active)	90.6% (active)	90.1% (active)	84.8% (active)	86.6% (active)	88.5% (active)
CC(C)/C=N/N=C/C(C)C	-15.8%	9.7%	-16.6%	15.3%	-13.6%	-12.8%
Cc1ccccc1C(=O)OC1CCCCC1	9.2%	-13.1%	-9.65%	-39.5%	9.8%	5.7%
N#Cc1cc(C#N)c(N)nc1N	14.1%	6.35%	1.8%	13.4%	-1.25%	-5.7%
CN(CC(C)(C)C(O)c1ccccc1)C(=O)c1ccccc1 (stereo unspecified)	0.95%	-5.7%	12.7%	20.7%	8.2%	12.6%
O=C(/C=C/c1ccccc1O)c1ccccc1	-22.8%	-15.7%	3.2%	1.9%	-5.2%	-24.6%
Cc1cc(=O)oc2c1ccc1occc(=O)c12	-16.6%	10.4%	-10.3%	4.95%	11.9%	-11%
CCOC(=O)c1[nH]n(-c2ccccc2)c(=O)c1C=NC(=S)c1cccnc1	-12.3%	2.1%	-29.2%	20.2%	-24.9%	-16.5%
COC(CN1C(=O)CSC1=S)OC	10.8%	-1.65%	27.1%	17.2%	29.1%	-6.8%

SMILES	growth inhibition [1]	growth inhibition [2]	growth inhibition [3]	growth inhibition [4]	growth inhibition [5]	growth inhibition [6]
Cc1cccc(C2=N/C(=C\c3ccccc3)C(=O)O2)c1	7.15%	7.5%	18.8%	10.8%	5.75%	5.35%
CC(=O)C1=CCC2[C@H]3CC=C4C[C@H](O)CC[C@@]4(C)C3CC[C@@]12C (stereo partly specified)	21.2%	55.2%	49.8%	17.9%	58.6%	37.7%
CC(=O)NCCN1CCN(C(C)=O)CC1	10.1%	10.7%	-8.7%	-37%	-13.8%	-15.2%
O=c1cc(-c2ccc(Cl)cc2)oc2cc(OCCCOc3ccc4c(=O)cc(-c5ccc(Cl)cc5)oc4c3)ccc12	40.9%	37.5%	12.8%	-33.1%	19.9%	25.1%
O=C1C=C(N2CCCC2)CC1	18.2%	3.1%	-0.2%	-43%	-17.1%	6.25%
CCCCCC(=O)N1CCOCC1	11.2%	10.8%	5.6%	-6.35%	-21.4%	9%
Cc1ccc(NC(=O)CCC(=O)C(C#N)c2ccc(Cl)cc2)cc1C (stereo unspecified)	-8.25%	-7.95%	8.55%	4.75%	8.4%	0.25%
Cc1ccc(F)cc1S(N)(=O)=O	-19.4%	-9.65%	-16.6%	-14.4%	12.3%	-7.8%
CC1C2CC(C/C2=N/O)C1(C)C (stereo unspecified)	19.7%	19.1%	36.5%	29.1%	11.3%	21.6%
CN1C=CC=CC1=C1C(=O)c2ccccc2C1=O	26.8%	12.6%	17.2%	35.6%	-2.1%	23.2%
CC1=CC(C)=C(C#N)C2=S=C(c3ccccc3)C(=O)N12	6%	14.8%	22.5%	29.1%	19.9%	22.1%
O=c1[nH]c2c(Br)cccc2c2ccccc12	43.1%	3.85%	11.8%	-30.9%	-14.5%	17.5%
Cc1ccc(C2=Nc3cccc4cccc(c34)N2)cc1	-40%	-71.7%	-26.3%	11.1%	-2.2%	-8.85%
O=C(OCC(O)C(O)C(O)C(O)COC(=O)c1ccccc1)c1ccccc1 (stereo unspecified) (tested in a mixture with another compound)	-0.9%	3.6%	-0.75%	-29.6%	0.85%	12.2%
CN1CCN(C(=O)NC2CCCCC2)CC1	-2.1%	-10.9%	3.35%	-44.4%	-8.4%	-7.6%
CCCCCCC(/C=N\N=C\c1ccco1)=C\c1ccccc1	-2.7%	6.15%	1.25%	2.75%	16.9%	-7.8%
O=[N+]([O-])C1CC(O)C(O)CC1c1ccc2c(c1)OCO2 (stereo unspecified)	11.1%	7.25%	1.7%	3.05%	1.95%	3.7%
COc1ccc(/C=C2\N=C(c3ccc([N+](=O)[O-])cc3)OC2=O)cc1Br	29.9%	21.6%	27.5%	23.4%	-1.95%	29.4%
O=C(Nc1ccc([N+](=O)[O-])cc1)c1ccc(Cl)cc1	-4.7%	7.75%	-1.35%	-50.5%	5.15%	-36.5%
C[N+](C)(CCO)CCN1c2ccccc2Sc2ccccc21	-3.1%	-17.5%	10.2%	-23.6%	-14.6%	-3.7%
